In the library only some 4.1% were active in any assay of this set; here they are far more common.
DAX1 inh-1: inhibitors of human orphan nuclear receptor DAX1 (NR0B1). P51843. HEK293 Gal4-DAX1 luciferase reporter, luminescence. inhibition, % at 6.75 µM. 340,000 compounds, 0.99% hits;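 active means inhibition above the mean over all tested compounds plus 3 SD, cut at about 4.2% in these data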;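 further: inhibition shows as a rise in luminescence from relieved DAX1 repression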
hgDAF12 agonist: agonists of H. glycines DAF-12 nuclear receptor | activation, % at 6.8 µM | 370,000 compounds, 1.8% hits | AID 687014 | HEK293 GAL4-hgDAF12 UAS-luciferase reporter, agonist luminescence; normalized to butyrate control;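 active means activation above a cutoff set at the mean of all screened compounds plus 3 SD, cut at about 10% in these data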
DAX1 inh-2: DAX1 (NR0B1) inhibition, primary screen. HEK293T StAR-luciferase reporter, SF-1/DAX-1 repression relief. inhibition, % at 6.8 µM. 370,000 compounds, 1.1% hits. AID 652010;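 active means inhibition above the mean over all tested compounds plus 3 SD, cut at about 3.6% in these data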;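 further: higher inhibition means more luminescence from relief of DAX-1 repression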
ssDAF12 agonist: activates DAF-12 receptor from parasite S. stercoralis; 370,000 compounds, 1% hits; activation, % at 6.8 µM; HEK293 ssDAF-12/GRIP1 lit1-tk-luc reporter, luminescence; % of 3 µM dafachronic acid response; AID 652126;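 active means activation above the mean over all tested compounds plus 3 SD, cut at about 0.9% in these data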
hcDAF12 agonist: H. contortus DAF-12 activation, primary screen. HEK293 hcDAF-12 lit1-tk-luc reporter, luminescence; 0% DMSO, 100% Δ7-dafachronic acid. activation, % at 6.8 µM. 370,000 compounds, 1.4% hits. AID 652067;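 active means activation above the mean of all tested compounds plus 3 SD, cut at about 5.5% in these data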
DAX1 inh confirm: confirmation of human DAX1 (NR0B1) inhibitors | shares compounds with DAX1 inh-2 | HEK293T StAR-promoter luciferase reporter, SF-1/DAX-1 repression | inhibition, % at 6.8 µM | 2,400 compounds, 87% hits | AID 652134;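 active means inhibition above the average of every tested compound plus 3 SD, cut at about 3.8% in these data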;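 further: active compounds raise luminescence by relieving repression of the StAR reporter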
Target sequence (P51843 whole entry, looked up): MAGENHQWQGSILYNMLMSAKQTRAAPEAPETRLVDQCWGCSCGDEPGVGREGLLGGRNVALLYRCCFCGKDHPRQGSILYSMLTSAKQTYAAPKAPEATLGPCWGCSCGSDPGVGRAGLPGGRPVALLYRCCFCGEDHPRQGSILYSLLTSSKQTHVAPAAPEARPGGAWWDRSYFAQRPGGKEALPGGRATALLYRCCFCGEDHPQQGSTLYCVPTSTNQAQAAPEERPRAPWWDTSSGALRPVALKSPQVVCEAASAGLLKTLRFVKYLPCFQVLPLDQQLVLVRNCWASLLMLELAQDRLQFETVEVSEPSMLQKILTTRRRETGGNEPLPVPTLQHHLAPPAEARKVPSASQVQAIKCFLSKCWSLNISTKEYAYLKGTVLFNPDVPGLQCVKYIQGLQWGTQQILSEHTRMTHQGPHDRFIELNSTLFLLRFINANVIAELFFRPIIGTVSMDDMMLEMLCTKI
SF1 mutant ctr: counter-screen for DAX1 inhibitors: nonselective inhibitors with SF-1 AF2 mutant; shares compounds with DAX1 inh-2; HEK293 StAR-luciferase, luminescence; inhibition, % at 6.8 µM; 2,400 compounds, 78% hits;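 active means inhibition above the mean of all tested compounds plus 3 SD, cut at about 3% in these data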
Numbers stand for hits; 0 = inactive; - = not tested or not shown.

SMILES	DAX1 inh-1	hgDAF12 agonist	DAX1 inh-2	ssDAF12 agonist	hcDAF12 agonist	DAX1 inh confirm	SF1 mutant ctr
CCCN1CCN(CCCNC(=O)Cn2cc3c(n2)CCCC3)CC1	0	0	0	0	0	-	-
c1cncc(Nc2nc(-c3cccs3)cs2)c1	0	-	-	-	-	-	-
COCCn1c(C)cc(C(=O)COC(=O)c2ccc(Cl)c(S(N)(=O)=O)c2)c1C	0	0	5.5	0	0	8.7	0
COc1cc(/C=N/N=C(N)N)ccc1OCc1ccc(Cl)cc1	0	0	0	0	0	-	-
CCCCC(=O)NC(=S)NNC(=O)CC#N	0	0	4.7	0	0	0	0
N#C/C(=C\c1ccc(OCc2ccc(C(=O)O)cc2)cc1)C(=O)NCc1ccccc1	0	0	0	0	0	-	-
COc1ccc(-c2oc3c(c2C#CC2(O)CCCCC2)C(OC)CCC3)cc1 (stereo unspecified)	-	0	5.6	0	0	0	0
N/C(=N\OC(=O)c1ccc(Cl)cc1)c1ccn[nH]1	0	0	14.9	0	0	12.6	7.8
CCn1c(Cc2cccs2)nnc1SCC(=O)Nc1ccccc1-c1ccccc1	-	0	0	0	0	-	-
COC(=O)[C@H](C(C)C)N1Cc2nnn(Cc3ccccc3)c2-c2cc(F)ccc2S1(=O)=O	-	0	0	0	0	-	-
CCN1CCN(S(=O)(=O)c2ccc(Cl)c(C(=O)NCCc3ccccc3)c2)CC1	0	0	5.6	0	0	0	0
CC1(O)C(=O)C2(C)C=CC1C1C(=O)N(c3ccccc3)C(=O)C12 (stereo unspecified)	-	0	0	0	0	-	-
O=C(Nc1ccc(Cl)c(Cl)c1)N1CCCCCC1	0	0	5.3	0	0	8.8	4.8
COc1cccc(NC(=O)N2CCc3ccccc3C2)c1	0	0	6.1	0	0	8.4	7.1
O=C(Nc1ccccc1F)N1CCc2ccccc2C1	0	0	6.4	0	0	6.8	7.1
Cc1ccccc1C(=O)Nc1nnc(SCC(=O)NC2CC2)s1	0	0	7.4	0	0	6.1	3.6
CC(CC(=O)N(CCC1=CCCCC1)c1c(N)n(Cc2ccccc2)c(=O)[nH]c1=O)c1ccccc1 (stereo unspecified)	0	0	6.3	0	0	0	0
O=C(NCC1(N2CCCCC2)CCCCC1)c1cccc(S(=O)(=O)Nc2ccc(F)cc2)c1	0	0	5.0	0	0	5.2	0
Cc1ccc(CNC(=O)Cc2noc3ccccc23)cc1	0	11	9.5	0	0	8.2	4.8
CN(C)c1ccc(C=C2C=Cc3ccccc32)cc1	0	13	4.8	0	6.2	15	8.0
CCOC(=O)c1ccc(NC(=O)N2CCc3ccccc32)cc1	0	18	4.8	0	0	11	7.9
O=C(/C=C/c1ccc(S(=O)(=O)N2CCOCC2)cc1)NCc1ccccc1F	0	0	5.0	0	0	0	0
COc1ccc2c3c([nH]c2c1)C1=NCC[C@]12c1ccccc1N=CN2CC3	-	0	-	0	0	-	-
c1ccc2c(c1)CCCN2Cc1nnnn1CC1CCCO1 (stereo unspecified)	0	0	0	0	0	-	-
NC(=Nc1cccc(F)c1)NC(=O)OCc1ccccc1	-	0	5.2	0	0	5.2	3.6
CCc1ccc(C=NN2CCN(Cc3ccc(C)cc3C)CC2)cc1	-	0	0	0	0	-	-
O=C(N/N=C/c1cccc2ccccc12)c1ccccc1Cl	0	0	0	0	0	-	-
COc1ccc(/C(N)=N/OC(=O)C2CCCCC2)cc1	0	0	5.9	0	0	8.9	5.8
Cn1ccnc1SCC(=O)c1ccc(OC(F)F)cc1	0	0	0	0	0	-	-
Cc1ccccc1Nc1nc(N)nc(CSc2ccc(F)cc2)n1	7.5	12	6.7	0	0	11	4.6

High-throughput results: PubChem, The Scripps Research Institute Molecular Screening Center
